Laboratory results: PubChem BioAssay (NCI)
About 79,000 compounds went through this panel and 15% of them were active in at least one assay; those are over-represented in the sample as a whole. Activity calls are given as the source filed them. No stated cut-off is given here; in the data, active means growth inhibition above about 70%; inactive means the rest.

Assay: NCI Yeast Anticancer Drug Screen. Data for the rad52 strain (AID 147);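 further: 0% = growth of vehicle-treated control cultures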
Details: S. cerevisiae rad52 mutant growth inhibition, hits give high values
Method: Growth inhibition of yeast strains with defined genetic alterations is measured as a screen for potential anti-cancer activity. Selected strains with alterations in DNA damage repair or cell cycle control were exposed to compounds and growth inhibition was measured relative to vehicle treated controls. The strain used in this assay is rad52

Measured: growth inhibition

BrC1C2CCC3OC3C12 (stereo not given)
inactive: at 1.2 µM 3% | at 3.7 µM 16%
active: at 11.0 µM 97% | at 33.0 µM 99% | at 100.0 µM 99%

CC(=O)N1C=Cc2c(c(C)c3c([nH]c4ccccc43)c2C)C1
active: at 3.7 µM 88% | at 11.0 µM 95% | at 33.0 µM 96% | at 100.0 µM 97%
inactive: at 1.2 µM 25%

CC1=NN(C(=O)CC(=O)NC(=O)/C=C\c2ccccc2)C(=O)C1N=Nc1ccc([N+](=O)[O-])cc1 (stereo not given)
inactive: at 1.2 µM -1% | at 3.7 µM 3% | at 11.0 µM 56%
active: at 33.0 µM 75% | at 100.0 µM 72%

O=[N+]([O-])[O][Sn]([O][Sn]([O][N+](=O)[O-])([c]1ccccc1)[c]1ccccc1)([c]1ccccc1)[c]1ccccc1
inactive: at 1.2 µM 6% | at 3.7 µM 9% | at 11.0 µM 13% | at 33.0 µM 32% | at 100.0 µM 57%

Cc1cc(O)c(C(C)C)cc1SC#N
active: at 100.0 µM 98%
inactive: at 1.2 µM 2% | at 3.7 µM -12% | at 11.0 µM 62% | at 33.0 µM 34%

Cc1ccccc1NC(=O)c1c(C)oc2c1C(=O)c1ccccc1C2=O
inactive: at 1.2 µM -7% | at 3.7 µM -6% | at 11.0 µM 3% | at 33.0 µM 17% | at 100.0 µM 69%

COc1ccc2nc3cccc([N+](=O)[O-])c3c(NCCNCCN(C)C)c2c1
inactive: at 1.2 µM -4% | at 3.7 µM -3% | at 11.0 µM -6% | at 33.0 µM -4% | at 100.0 µM 2%

COc1ccccc1/C=C\C(=O)C1COCN1 (stereo not given)
active: at 33.0 µM 71% | at 100.0 µM 99%
inactive: at 1.2 µM 4% | at 3.7 µM 14% | at 11.0 µM 25%
